{"source": "PubChem BioAssay", "key": {"[1]": {"test_system": "Plasmodium falciparum Sir2 (PF13_0152, Sir2A)", "assay": "Plasmodium falciparum Sir2A binding compounds – biochemical, small-molecule microarray, 635 nm fluorescence, primary screen (AID 1098);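 further: score merges spot fluorescence intensity with its signal-to-noise ratio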", "settings": "fluorescence 635 nm, higher = more signal"}, "[2]": {"assay": "probe aDKK1 binding to arrayed compounds – biochemical, biotinylated probe, 635/667 nm fluorescence, primary screen (AID 1099);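 further: score merges 667nm spot fluorescence with signal to noise across triplicate slides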", "settings": "small-molecule microarray, higher = more signal"}, "[3]": {"assay": "probe aCHRDL2 binding to arrayed compounds – biochemical, biotinylated probe, 635/667 nm fluorescence, primary screen (AID 1100)", "settings": "small-molecule microarray, higher = more signal"}, "[4]": {"assay": "change in splice reporter luminescence, either direction, cell-based, HEK293, spliceosome inhibition project, primary screen (AID 1101);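 further: HEK293 cells carrying a splicing-competent luciferase reporter gene; test concentration not given here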", "settings": "HEK293 splicing luciferase reporter, 24 h, higher = more signal, called active from +8 up or from −8 down"}, "[5]": {"target": "Fibroblast growth factor 10 (Homo sapiens) (UniProt O15520)", "sequence (O15520 whole entry, looked up)": "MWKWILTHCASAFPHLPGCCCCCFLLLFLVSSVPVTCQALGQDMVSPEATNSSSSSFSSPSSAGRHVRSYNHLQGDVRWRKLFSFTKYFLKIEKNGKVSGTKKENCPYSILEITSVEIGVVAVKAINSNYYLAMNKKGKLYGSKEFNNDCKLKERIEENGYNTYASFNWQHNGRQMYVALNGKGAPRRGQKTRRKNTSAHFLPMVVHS", "assay": "compounds binding fibroblast growth factor 10 – biochemical, small-molecule microarray, 635 nm fluorescence, primary screen (AID 1102)", "settings": "FGF10 binding, fluorescence 635 nm, higher = more signal"}, "[6]": {"test_system": "glycogen synthase kinase-3 (GSK3A per assay name; protocol says GSK3B)", "assay": "compounds binding glycogen synthase kinase-3 – biochemical, small-molecule microarray, 635 nm fluorescence, GSK3A, primary screen (AID 1103); further: the record names both GSK3A and GSK3B", "settings": "fluorescence 635 nm, higher = more signal"}, "[7]": {"target": "Epidermal growth factor receptor (Homo sapiens) (UniProt P00533)", "sequence (P00533 whole entry, looked up)": "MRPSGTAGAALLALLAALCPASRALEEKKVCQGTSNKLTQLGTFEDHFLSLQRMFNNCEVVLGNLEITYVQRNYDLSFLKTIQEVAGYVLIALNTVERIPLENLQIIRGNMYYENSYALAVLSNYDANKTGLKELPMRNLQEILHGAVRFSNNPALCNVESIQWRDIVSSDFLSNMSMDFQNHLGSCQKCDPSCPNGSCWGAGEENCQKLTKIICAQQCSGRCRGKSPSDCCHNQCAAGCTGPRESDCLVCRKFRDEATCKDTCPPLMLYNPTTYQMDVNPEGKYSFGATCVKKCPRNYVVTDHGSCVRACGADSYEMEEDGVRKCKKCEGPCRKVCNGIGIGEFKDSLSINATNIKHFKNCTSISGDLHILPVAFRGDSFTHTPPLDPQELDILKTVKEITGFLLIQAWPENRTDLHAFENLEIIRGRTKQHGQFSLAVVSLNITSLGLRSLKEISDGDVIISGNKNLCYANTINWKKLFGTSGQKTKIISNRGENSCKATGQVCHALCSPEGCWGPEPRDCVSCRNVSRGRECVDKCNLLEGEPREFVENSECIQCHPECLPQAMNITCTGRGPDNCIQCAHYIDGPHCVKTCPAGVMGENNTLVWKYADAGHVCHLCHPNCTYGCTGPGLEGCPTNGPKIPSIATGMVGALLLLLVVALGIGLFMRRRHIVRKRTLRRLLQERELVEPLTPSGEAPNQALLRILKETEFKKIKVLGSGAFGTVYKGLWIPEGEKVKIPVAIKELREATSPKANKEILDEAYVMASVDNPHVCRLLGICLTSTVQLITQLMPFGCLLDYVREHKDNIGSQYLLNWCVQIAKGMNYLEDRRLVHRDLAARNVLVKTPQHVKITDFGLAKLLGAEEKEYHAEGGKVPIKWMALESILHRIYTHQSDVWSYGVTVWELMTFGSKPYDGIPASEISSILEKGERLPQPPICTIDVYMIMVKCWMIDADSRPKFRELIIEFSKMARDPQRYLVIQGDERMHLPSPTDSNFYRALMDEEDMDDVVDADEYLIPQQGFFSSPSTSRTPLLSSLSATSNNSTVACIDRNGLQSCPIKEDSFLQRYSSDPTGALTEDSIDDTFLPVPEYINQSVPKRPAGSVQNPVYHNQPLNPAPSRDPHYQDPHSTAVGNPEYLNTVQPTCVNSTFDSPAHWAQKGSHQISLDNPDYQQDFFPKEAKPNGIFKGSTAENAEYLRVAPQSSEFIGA", "assay": "compounds binding epidermal growth factor receptor – biochemical, small-molecule microarray, 635 nm fluorescence, primary screen (AID 1104);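 further: score merges 667 nm emission intensity with spot signal to noise over triplicate slides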", "settings": "EGFR binding, higher = more signal"}, "[8]": {"target": "Follistatin-related protein 3 (Homo sapiens) (UniProt O95633)", "sequence (O95633 whole entry, looked up)": "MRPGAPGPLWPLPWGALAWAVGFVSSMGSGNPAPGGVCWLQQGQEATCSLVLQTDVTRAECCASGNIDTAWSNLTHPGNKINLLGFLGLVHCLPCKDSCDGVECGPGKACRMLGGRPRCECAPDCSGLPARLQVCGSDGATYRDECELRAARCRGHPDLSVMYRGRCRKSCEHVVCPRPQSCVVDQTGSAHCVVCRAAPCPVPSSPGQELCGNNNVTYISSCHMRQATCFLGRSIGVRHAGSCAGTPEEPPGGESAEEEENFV", "assay": "compounds binding follistatin-related protein 3 – biochemical, small-molecule microarray, 635 nm fluorescence, primary screen (AID 1105);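 further: score merges emission near 667 nm and signal to noise per printed spot across three slides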", "settings": "FSTL3 binding, higher = more signal"}, "[9]": {"target": "Dickkopf-related protein 1 (Homo sapiens) (UniProt O94907)", "sequence (O94907 whole entry, looked up)": "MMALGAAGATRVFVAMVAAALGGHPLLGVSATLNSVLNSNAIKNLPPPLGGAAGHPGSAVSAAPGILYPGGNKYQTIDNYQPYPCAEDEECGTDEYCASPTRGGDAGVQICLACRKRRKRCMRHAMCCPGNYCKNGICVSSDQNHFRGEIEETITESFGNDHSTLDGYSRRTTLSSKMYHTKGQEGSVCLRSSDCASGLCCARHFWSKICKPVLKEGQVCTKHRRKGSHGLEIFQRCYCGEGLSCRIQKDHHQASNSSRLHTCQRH", "assay": "small molecules binding DKK1 protein – biochemical, small-molecule microarray, 635 nm fluorescence scan, primary screen (AID 1106);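 further: score merges emission near 667 nm with signal to noise over three replicate slides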", "settings": "higher = more signal"}, "[10]": {"test_system": "Inhibin beta A chain (activin A)", "assay": "small molecules binding activin A – biochemical, small-molecule microarray, 635 nm fluorescence scan, primary screen (AID 1107);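 further: mouse activin A protein probed at 4.33 µg/mL on printed slides; score merges bound-protein fluorescence near 667 nm with spot signal-to-noise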", "settings": "INHBA, higher = more signal"}, "[11]": {"test_system": "Human papillomavirus type 1a protein E7 (residues 44-93)", "assay": "small molecules binding HPV E7 44-93 – biochemical, small-molecule microarray, residues 44-93, 635 nm fluorescence, primary screen (AID 1108);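 further: E7 fragment applied at 1 µg/mL in TBST for 1 h at 4 C; score combines spot fluorescence with its signal to noise ratio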", "settings": "fluorescence 635 nm, higher = more signal"}, "[12]": {"assay": "hepatitis C replication reporter changes, two-sided – Huh7 cells, luciferase reporter, HCV replication inhibitor project, primary screen (AID 1109);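 further: huh7 hepatoma cells harbouring a luciferase neomycin HCV replicon reporter; test concentration not given here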", "settings": "Huh7 HCV replicon luciferase reporter, 48 h; higher = more signal"}, "[13]": {"target": "Left-right determination factor 2 (Homo sapiens) (UniProt O00292)", "sequence (O00292 whole entry, looked up)": "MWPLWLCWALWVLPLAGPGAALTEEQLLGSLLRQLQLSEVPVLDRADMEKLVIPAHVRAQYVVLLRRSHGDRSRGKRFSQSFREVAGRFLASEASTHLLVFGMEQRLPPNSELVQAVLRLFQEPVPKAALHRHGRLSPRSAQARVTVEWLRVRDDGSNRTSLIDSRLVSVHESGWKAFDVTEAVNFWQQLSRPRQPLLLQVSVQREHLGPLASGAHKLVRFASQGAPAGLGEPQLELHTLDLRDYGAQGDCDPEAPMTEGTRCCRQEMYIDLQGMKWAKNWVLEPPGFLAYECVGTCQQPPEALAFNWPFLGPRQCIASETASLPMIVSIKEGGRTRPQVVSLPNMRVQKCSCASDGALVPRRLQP", "assay": "small molecules binding LEFTY2 protein – biochemical, small-molecule microarray, 635 nm fluorescence scan, primary screen (AID 1110)", "settings": "higher = more signal"}, "[14]": {"target": "Calmodulin-1 (Homo sapiens) (UniProt P0DP23)", "assay": "small molecules binding calmodulin-1 with EGTA – biochemical, small-molecule microarray, Cy5-labelled CALM1, profiling panel (AID 1111);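 further: labelled calmodulin applied in Tris saline Tween buffer holding calcium plus EGTA and DTT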", "settings": "Cy5-CALM1 binding fluorescence, higher = more signal"}, "[15]": {"target": "Calmodulin-1 (Homo sapiens) (UniProt P0DP23)", "assay": "small molecules binding Ca-loaded calmodulin-1 – biochemical, small-molecule microarray, Cy5-labelled CALM1, plus calcium, artefact control for SMM control-protein annotation, profiling panel (AID 1112);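 further: score merges spot fluorescence with signal to noise from triplicate slides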", "settings": "Cy5-CALM1 binding fluorescence, higher = more signal"}, "[16]": {"assay": "probe aWnt5a binding to arrayed compounds – biochemical, biotinylated probe, 635/667 nm fluorescence, primary screen (AID 1113);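 further: score merges 667 nm fluorescence intensity with signal-to-noise per printed feature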", "settings": "small-molecule microarray, higher = more signal"}, "[17]": {"assay": "probe aShh binding to arrayed compounds – biochemical, biotinylated probe, 635/667 nm fluorescence, primary screen (AID 1114);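 further: probe is biotin-labelled aShh protein from a stem cell growth factor screen; measures binding of labelled protein to compounds printed on the slide; score merges feature fluorescence at 667 nm with signal-to-noise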", "settings": "small-molecule microarray, higher = more signal"}, "[18]": {"assay": "probe aNog binding to arrayed compounds – biochemical, biotinylated probe, 635/667 nm fluorescence, primary screen (AID 1115);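 further: probe is biotinylated aNog protein used at 0.15 µg/mL for 1 h at 4 C; z-score combines 667 nm fluorescence of each spot with its signal to noise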", "settings": "small-molecule microarray, higher = more signal"}, "[19]": {"target": "Torsin-1A-interacting protein 1 (Homo sapiens) (UniProt Q5JTV8)", "sequence (Q5JTV8 whole entry, looked up)": "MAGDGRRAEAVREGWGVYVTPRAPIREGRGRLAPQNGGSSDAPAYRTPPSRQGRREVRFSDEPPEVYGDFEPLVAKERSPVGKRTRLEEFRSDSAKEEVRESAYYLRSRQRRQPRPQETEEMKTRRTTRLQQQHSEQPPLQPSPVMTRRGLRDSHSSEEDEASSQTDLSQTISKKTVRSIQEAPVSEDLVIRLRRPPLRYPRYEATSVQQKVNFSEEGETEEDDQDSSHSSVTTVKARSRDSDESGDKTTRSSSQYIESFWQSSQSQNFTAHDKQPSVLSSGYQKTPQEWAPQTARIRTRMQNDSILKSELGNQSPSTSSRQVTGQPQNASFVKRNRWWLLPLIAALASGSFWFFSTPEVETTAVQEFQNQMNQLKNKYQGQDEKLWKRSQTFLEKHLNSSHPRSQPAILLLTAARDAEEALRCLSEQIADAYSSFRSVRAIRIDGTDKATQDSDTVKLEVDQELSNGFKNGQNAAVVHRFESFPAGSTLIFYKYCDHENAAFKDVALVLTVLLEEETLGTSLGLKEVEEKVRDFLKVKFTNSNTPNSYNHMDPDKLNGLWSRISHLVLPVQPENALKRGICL", "assay": "compound microarray binding of lysate hLAP1 – cell lysate, small-molecule microarray, COS7 lysate, 635/667 nm fluorescence, primary screen (AID 1116)", "settings": "635 nm fluorescence, higher = more signal"}, "[20]": {"target": "Alpha-bungarotoxin (Bungarus multicinctus) (UniProt P60615)", "sequence (P60615 whole entry, looked up)": "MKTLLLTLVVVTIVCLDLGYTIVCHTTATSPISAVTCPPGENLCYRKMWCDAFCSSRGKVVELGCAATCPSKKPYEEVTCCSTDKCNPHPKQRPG", "assay": "compounds binding labelled alpha-BTX control protein – biochemical, small-molecule microarray, Alexa647 label, 635/667 nm fluorescence, artefact control for SMM control protein annotation, profiling panel (AID 1117)", "settings": "alpha-BTX-A647 binding fluorescence, higher = more signal"}}, "note": "The source made the active and inactive calls."}
{"compound": "CCOC(=O)[C@H](CC(C)C)NC(=O)CCC1CC(OC(=O)NCc2cccc3ccccc23)CC2(CCCC(COC(=O)NCC3CCCCC3)O2)O1", "note": "(stereo not given in full)", "values": [{"measurement": "composite z-score", "setting": "[1]", "result": 0.442}, {"measurement": "composite z-score", "setting": "[2]", "result": -0.11}, {"measurement": "composite z-score", "setting": "[3]", "result": -0.369}, {"measurement": "z-score", "setting": "[4]", "result": "-1.42 (inactive)"}, {"measurement": "composite z-score", "setting": "[5]", "result": 0.924}, {"measurement": "composite z-score", "setting": "[6]", "result": 0.941}, {"measurement": "composite z-score", "setting": "[7]", "result": 0.344}, {"measurement": "composite z-score", "setting": "[8]", "result": 0.855}, {"measurement": "composite z-score", "setting": "[9]", "result": 0.6}, {"measurement": "composite z-score", "setting": "[10]", "result": 0.0385}, {"measurement": "composite z-score", "setting": "[11]", "result": 1.31}, {"measurement": "z-score", "setting": "[12]", "result": -1.93}, {"measurement": "composite z-score", "setting": "[13]", "result": 0.559}, {"measurement": "composite z-score", "setting": "[14]", "result": 0.162}, {"measurement": "composite z-score", "setting": "[15]", "result": -0.376}, {"measurement": "composite z-score", "setting": "[16]", "result": -0.0792}, {"measurement": "composite z-score", "setting": "[17]", "result": -0.2}, {"measurement": "composite z-score", "setting": "[18]", "result": -0.256}, {"measurement": "composite z-score", "setting": "[19]", "result": 0.158}, {"measurement": "composite z-score", "setting": "[20]", "result": 0.742}]}
{"compound": "O=C1C[C@@H](O)[C@@H](O)[C@@H]2[C@@H]3C(=O)N(Cc4ccccc4)C(=O)[C@@H]3CC[C@@H]12", "values": [{"measurement": "composite z-score", "setting": "[1]", "result": 0.463}, {"measurement": "composite z-score", "setting": "[2]", "result": -0.222}, {"measurement": "composite z-score", "setting": "[3]", "result": -0.47}, {"measurement": "z-score", "setting": "[4]", "result": "0.859 (inactive)"}, {"measurement": "composite z-score", "setting": "[5]", "result": 0.807}, {"measurement": "composite z-score", "setting": "[6]", "result": 0.863}, {"measurement": "composite z-score", "setting": "[7]", "result": 0.506}, {"measurement": "composite z-score", "setting": "[8]", "result": 0.888}, {"measurement": "composite z-score", "setting": "[9]", "result": 0.59}, {"measurement": "composite z-score", "setting": "[10]", "result": 0.11}, {"measurement": "composite z-score", "setting": "[11]", "result": 0.467}, {"measurement": "z-score", "setting": "[12]", "result": -0.76}, {"measurement": "composite z-score", "setting": "[13]", "result": 0.474}, {"measurement": "composite z-score", "setting": "[14]", "result": -0.0573}, {"measurement": "composite z-score", "setting": "[15]", "result": -0.761}, {"measurement": "composite z-score", "setting": "[16]", "result": -0.195}, {"measurement": "composite z-score", "setting": "[17]", "result": 0.0684}, {"measurement": "composite z-score", "setting": "[18]", "result": -0.0784}, {"measurement": "composite z-score", "setting": "[19]", "result": 0.442}, {"measurement": "composite z-score", "setting": "[20]", "result": 0.101}]}
{"compound": "COC(=O)CC=C[C@@H](C)[C@@H](C=NOC[C@@H](O)[C@H]1O[C@@H]2OC(C)(C)O[C@@H]2[C@H]1O)NS(=O)(=O)c1ccc(C)cc1", "values": [{"measurement": "composite z-score", "setting": "[1]", "result": 0.698}, {"measurement": "composite z-score", "setting": "[2]", "result": -0.251}, {"measurement": "composite z-score", "setting": "[3]", "result": -0.614}, {"measurement": "z-score", "setting": "[4]", "result": "0.318 (inactive)"}, {"measurement": "composite z-score", "setting": "[5]", "result": 0.504}, {"measurement": "composite z-score", "setting": "[6]", "result": 0.471}, {"measurement": "composite z-score", "setting": "[7]", "result": 0.419}, {"measurement": "composite z-score", "setting": "[8]", "result": 0.427}, {"measurement": "composite z-score", "setting": "[9]", "result": 0.653}, {"measurement": "composite z-score", "setting": "[10]", "result": -0.0684}, {"measurement": "composite z-score", "setting": "[11]", "result": 0.496}, {"measurement": "z-score", "setting": "[12]", "result": -0.499}, {"measurement": "composite z-score", "setting": "[13]", "result": 0.417}, {"measurement": "composite z-score", "setting": "[14]", "result": 0.0636}, {"measurement": "composite z-score", "setting": "[15]", "result": -0.627}, {"measurement": "composite z-score", "setting": "[16]", "result": -0.0882}, {"measurement": "composite z-score", "setting": "[17]", "result": -0.715}, {"measurement": "composite z-score", "setting": "[18]", "result": 0.0416}, {"measurement": "composite z-score", "setting": "[19]", "result": 0.167}, {"measurement": "composite z-score", "setting": "[20]", "result": 0.101}]}
{"compound": "CCc1cc2c(nc1CC)CCN(CCC(C)=NO[C@@H](C)c1cn([C@H](CO)Cc3ccccc3)nn1)C2", "values": [{"measurement": "composite z-score", "setting": "[1]", "result": 0.6}, {"measurement": "composite z-score", "setting": "[2]", "result": -0.102}, {"measurement": "composite z-score", "setting": "[3]", "result": 0.0143}, {"measurement": "z-score", "setting": "[4]", "result": "0.113 (inactive)"}, {"measurement": "composite z-score", "setting": "[5]", "result": -0.122}, {"measurement": "composite z-score", "setting": "[6]", "result": -0.32}, {"measurement": "composite z-score", "setting": "[7]", "result": 0.253}, {"measurement": "composite z-score", "setting": "[8]", "result": 0.474}, {"measurement": "composite z-score", "setting": "[9]", "result": 0.436}, {"measurement": "composite z-score", "setting": "[10]", "result": 1.29}, {"measurement": "composite z-score", "setting": "[11]", "result": -0.296}, {"measurement": "z-score", "setting": "[12]", "result": -2.1}, {"measurement": "composite z-score", "setting": "[13]", "result": 0.483}, {"measurement": "composite z-score", "setting": "[14]", "result": -0.41}, {"measurement": "composite z-score", "setting": "[15]", "result": -0.555}, {"measurement": "composite z-score", "setting": "[16]", "result": -0.096}, {"measurement": "composite z-score", "setting": "[17]", "result": -0.147}, {"measurement": "composite z-score", "setting": "[18]", "result": -0.203}, {"measurement": "composite z-score", "setting": "[19]", "result": -0.11}, {"measurement": "composite z-score", "setting": "[20]", "result": 0.312}]}
